Data published in PubChem BioAssay AID740 (SRMLSC, 2007).
The whole screen tested about 96,000 compounds, of which about 65 (0.07%) were called active. Shown is part of a subset that was picked to be rich in actives. A number with no mark means an inactive call. Cut-off read from the data, not from the text of the source: active = inhibition above about 25%; inactive = the rest.

Experiment: unspecified inhibition readout at 50 µM (AID 740)
Settings: unspecified screen; hits give high values
Work on `CC1CCCN(C(=O)Nc2cccc(NC(=O)N3CCCC(C)C3C)c2)C1C` (stereo unspecified) yielded an inhibition of 0.11%. Work on `Cc1cc(C)cc(C(=O)N(c2ccccn2)C(C)c2ccco2)c1` (stereo unspecified) yielded an inhibition of 0.71%. In the case of `O=C(c1ccc(F)cc1)C(CN1CCOCC1)c1ccccc1` (stereo unspecified), the inhibition is reported as “inactive”. `COc1ccc(OC)c(-n2c(SCC(N)=O)nnc2-c2c[nH]c3ccccc23)c1` showed an inhibition of 1.03%. With `O=C(O)CSc1nnc(-c2ccncc2)n1-c1ccc(Cl)cc1` the inhibition was “inactive”. With `O=C(c1ccco1)N1N=C(c2cccs2)CC1c1ccc(F)cc1` (stereo unspecified) the inhibition was 6.17%. With `Cn1ccnc1SC(=O)N1c2ccccc2Sc2ccccc21` the inhibition was “inactive”. With `O=C(O)c1cccc(COCC(F)(F)C(F)F)c1` the inhibition was “inactive”. In the case of `COc1ccc(OC)c(-n2c(SCC(=O)Nc3cc(C)on3)nnc2-c2c[nH]c3ccccc23)c1`, the inhibition is reported as 25.7% (active). With `COc1ccc(C(=O)CSc2nc(C)cc(=O)[nH]2)cc1` the inhibition was “inactive”. Work on `CCCN(CCC)C(=O)Cn1c(=O)n(CCCCC(=O)NC2CCCC2)c(=O)c2ccccc21` yielded an inhibition of 0.15%. With `C=CCSc1nnc(-c2cccnc2)o1` the inhibition was 33.1% (active). Compound `Cc1ccc2nc(NC(=O)C3CCN(S(=O)(=O)c4cccs4)CC3)sc2c1` has an inhibition of 2.46%. `C=CCn1c(SCc2c(C)noc2C)nc2sc(C)c(C)c2c1=O` showed an inhibition of 11.3%. `Cc1ccccc1C(=O)Nc1ccc2nc3n(c(=O)c2c1)CCC3` showed an inhibition of 0.71%. With `CCOC(=O)c1cnn(-c2ccccc2)c1-n1cccc1C(=O)C(=O)Nc1ccccc1` the inhibition was “inactive”. For `CC(=O)N1CCN(S(=O)(=O)c2cccc(C(=O)Nc3nc4c(s3)CCCC4)c2)CC1`, the inhibition was 0.78%. In the case of `NS(=O)(=O)c1ccc(CCNC(=O)C2CCCCN2S(=O)(=O)c2ccccc2)cc1` (stereo unspecified), the inhibition is reported as 80.3% (active). Work on `COc1ccc(NC(=O)CCN2CCCCCC2)c(OC)c1` yielded an inhibition of 0.25%. In the case of `CC1CC(C)CN(C(=O)COc2ccc(-c3nnco3)cc2)C1` (stereo unspecified), the inhibition is reported as “inactive”. In the case of `Cc1sc2nc3ccc(NCc4ccco4)nn3c(=O)c2c1C`, the inhibition is reported as 3.95%. With `Cc1ccc(S(=O)(=O)CC(N)=O)cc1` the inhibition was 0.12%. With `O=C(CN(Cc1ccco1)C(=O)c1cc(=O)[nH]c2ccccc12)Nc1ccccc1Br` the inhibition was 0.68%. With `CNS(=O)(=O)c1cccc(C(=O)Nc2cccc(Cl)c2)c1` the inhibition was “inactive”. With `Cc1ccc(NC(=O)C2=C(O)c3ccccc3N(C)S2(=O)=O)cc1` the inhibition was “inactive”. Work on `c1ccc(NC2=Nc3ccccc3CS2)cc1` yielded an inhibition of 0.05%. With `COc1ccc([C@H]2[C@H](C(=O)C(C)(C)C)N3N=Cc4ccccc4C3[C@]23N=C(c2ccccc2)OC3=O)cc1` (stereo partly specified) the inhibition was “inactive”. In the case of `C=CCN(c1ccc(C(=O)N2CCCC2)cc1)S(C)(=O)=O`, the inhibition is reported as “inactive”. With `CCC1CCCCN1C(=O)Nc1cccc(NC(=O)N2CCCCC2CC)c1` (stereo unspecified) the inhibition was 31.9% (active). In the case of `CC#CCCC(=O)N1C=Cc2ccccc2C1C#N` (stereo unspecified), the inhibition is reported as “inactive”. For `CCOc1ccc(NCc2nnc(SCC(=O)Nc3cc(C)on3)n2-c2ccc(OC)cc2)cc1`, the inhibition was “inactive”. In the case of `Cc1cccc(NC(=O)C2CC(=O)OC23CCCCC3)c1` (stereo unspecified), the inhibition is reported as 41.1% (active). `COc1ccc(NC(=O)N2CCn3c2nc2ccccc23)cc1` showed an inhibition of 1.52%. In the case of `COCCSc1ccccc1C(=O)N1CCOCC1`, the inhibition is reported as “inactive”. For `O=C(COC(=O)C(Cc1ccccc1)NC(=O)c1ccco1)NC1CC1` (stereo unspecified), the inhibition was 2.73%. `CC(=O)Nc1cccc(C(=O)Nc2ccccc2C(=O)O)c1` gave an inhibition of 0.32%. Work on `COc1ccc(OC)c(-n2c(SCC(=O)NCc3ccco3)nnc2-c2c[nH]c3ccccc23)c1` yielded an inhibition of 0.83%. In the case of `COC(=O)Cn1cc(C(=O)OC)c2ccccc21`, the inhibition is reported as “inactive”. For `Cc1nc2ccc(NC(=O)C3CCN(S(=O)(=O)c4cccs4)CC3)cc2s1`, the inhibition was 30.7% (active). In the case of `O=C(CSc1ncccc1C(=O)O)NCCC1=CCCCC1`, the inhibition is reported as “inactive”. Work on `Cc1noc(C)c1CSc1nc2sc(C)c(C)c2c(=O)n1-c1ccccc1` yielded an inhibition of 6.13%. In the case of `O=C1NCCCc2c1oc1cc(Br)c(O)c(Br)c21`, the inhibition is reported as 4.63%. `O=C(c1cnn2c(C(F)(F)F)cc(-c3ccc(Br)cc3)nc12)N1CCOCC1` showed an inhibition of 1.01%. In the case of `CC(NC(=O)C1CCCN1S(=O)(=O)c1cccc2cccnc12)c1ccccc1` (stereo unspecified), the inhibition is reported as 3.39%. `COc1cccc(CNC(=O)CCS(=O)(=O)c2cccc3nsnc23)c1` showed an inhibition of 0.1%. `CCOC(=O)CC(=O)CSc1nnc2sc3ccccc3n12` gave an inhibition of 6.25%. In the case of `CN1c2ccsc2C(O)=C(C(=S)Nc2ccccc2)S1(=O)=O`, the inhibition is reported as 64.3% (active). Work on `CCOC(=O)C1C(=O)NC(c2ccccc2)=NC1c1ccc(C(C)C)cc1` (stereo unspecified) yielded an inhibition of 1.01%. In the case of `CC(=O)Nc1ccc(Nc2ncnc3c2cnn3-c2ccccc2)cc1`, the inhibition is reported as 38.2% (active). With `COc1ccccc1NC(=O)c1cc(C(=O)O)ccc1C(=O)O` the inhibition was “inactive”. With `Cc1cc(=O)n2c(-c3ccccc3C)n[nH]c2n1` the inhibition was 0.44%. For `O=C1CSC(=S)N1Cc1cccnc1`, the inhibition was 28.6% (active). In the case of `CC(c1ccco1)N(C(=O)Nc1ccc(Cl)cc1)c1ccccn1` (stereo unspecified), the inhibition is reported as “inactive”. With `CCC(Oc1ccccc1)C(=O)Nc1ccc(-c2nnc(-c3ccco3)o2)cc1` (stereo unspecified) the inhibition was 28.2% (active). For `CC(c1ccco1)N(C(=O)COc1ccc(Cl)cc1)c1ccccn1` (stereo unspecified), the inhibition was 32.6% (active). `CN1C(=O)c2cccc3c(S(=O)(=O)Nc4ccccn4)ccc1c23` gave an inhibition of 3.37%. For `CCCCOc1cccc(NC(=O)CSc2nccn2C)c1`, the inhibition was “inactive”. `Cc1nc(C)c(C(=O)C2=C(O)C(=O)N(CCN(C)C)C2c2ccccc2)s1` (stereo unspecified) showed an inhibition of 0.19%. For `N#Cc1ccccc1NC(=O)COC(=O)c1ccc2c(c1)OCCO2`, the inhibition was “inactive”. For `OC(CN1CCOCC1)Cn1c(-c2cccc(Cl)c2)nc2ccccc21` (stereo unspecified), the inhibition was 1.12%. In the case of `Cc1ccc(C2NC(=O)NC3=C2CCc2ccccc23)cc1` (stereo unspecified), the inhibition is reported as 85.8% (active). `CC(C)c1cc(NC(=O)C(C)(C)C)cc(C(C)C)c1O` gave an inhibition of 0.31%. With `Clc1cccc(CSc2nnc([C@@H]3CCCN3)o2)c1` the inhibition was “inactive”. With `CN1CCN(S(=O)(=O)c2ccc(NC(=O)Cc3cccs3)cc2)CC1` the inhibition was “inactive”. In the case of `Cc1ccccc1NS(=O)(=O)c1ccc(C2CNC(=O)C2)cc1` (stereo unspecified), the inhibition is reported as 0.38%. For `O=C(c1cc(-c2ccc(Cl)cc2)n(-c2ccc(Cl)cc2Cl)n1)N1CCOCC1`, the inhibition was 27.9% (active).
